About 2,000 (36%) of roughly 5,500 compounds were called active. Another 18% or so got no clear call; they are omitted. No stated cut-off is given here; in the data, active means normalized growth mostly below about 0.91 (no sharp cut-off); inconclusive means no clear call, values can overlap the other calls; inactive means mostly above about 0.92. This is one part of the list.
Assay: chemical genetic growth profiling, strain panel (AID 1159580);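 further: tested at 20 µM; growth read once vehicle control cultures reached saturation at 30 °C; 1 = growth at the plate median or of vehicle wells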
Conditions: growth OD

Measured: normalized growth

Nc1ncn([C@@H]2O[C@H](CO)[C@@H](O)[C@H]2O)c(=O)n1
inactive: S. cerevisiae deletion strains, locus YJR066W, strain TOR1, stronger effect = lower value 0.948 | S. cerevisiae deletion strains, locus YKL009W, strain mrt4, stronger effect = lower value 1 | S. cerevisiae deletion strains, locus YKL068W, stronger effect = lower value 0.997 | S. cerevisiae deletion strains, locus YKL085W, strain MDH1 (second series), stronger effect = lower value 0.989 | S. cerevisiae deletion strains, locus YKL085W, strain MDH1, stronger effect = lower value 0.989 | S. cerevisiae deletion strains, locus YKL160W, strain elf1, stronger effect = lower value 0.99 | S. cerevisiae deletion strains, locus YKL190W, strain CNB1, stronger effect = lower value 1.01 | S. cerevisiae deletion strains, locus YKR001C, strain vps1, stronger effect = lower value 1.02 | S. cerevisiae deletion strains, locus YKR026C, strain gcn3, stronger effect = lower value 1.07 | S. cerevisiae deletion strains, locus YKR091W, strain srl3, stronger effect = lower value 0.967 | S. cerevisiae deletion strains, locus YLL001W, strain dnm1, stronger effect = lower value 0.952 | S. cerevisiae deletion strains, locus YLL026W, stronger effect = lower value 0.997 | S. cerevisiae deletion strains, locus YLL041C, strain sdh2, stronger effect = lower value 0.989 | S. cerevisiae deletion strains, locus YLR027C, strain aat2, stronger effect = lower value 0.985 | S. cerevisiae deletion strains, locus YLR039C, strain RIC1, stronger effect = lower value 1.01 | S. cerevisiae deletion strains, locus YLR058C, strain SHM2, stronger effect = lower value 1.02 | S. cerevisiae deletion strains, locus YLR102C, strain apc9, stronger effect = lower value 0.993 | S. cerevisiae deletion strains, locus YLR113W, strain HOG1, stronger effect = lower value 0.951 | S. cerevisiae deletion strains, locus YLR221C, strain rsa3, stronger effect = lower value 1.01 | S. cerevisiae deletion strains, locus YLR258W, strain gsy2, stronger effect = lower value 0.992 | S. cerevisiae deletion strains, locus YLR262C, strain YPT6 (second series), stronger effect = lower value 0.955 | S. cerevisiae deletion strains, locus YLR262C, strain YPT6, stronger effect = lower value 1.06 | S. cerevisiae deletion strains, locus YLR268W, strain sec22, stronger effect = lower value 0.99 | S. cerevisiae deletion strains, locus YLR320W, strain mms22, stronger effect = lower value 1 | S. cerevisiae deletion strains, locus YLR330W, strain CHS5, stronger effect = lower value 1 | S. cerevisiae deletion strains, locus YLR342W, strain FKS1 (second series), stronger effect = lower value 1 | S. cerevisiae deletion strains, locus YLR342W, strain FKS1, stronger effect = lower value 0.932 | S. cerevisiae deletion strains, locus YLR357W, strain rsc2, stronger effect = lower value 1.01 | S. cerevisiae deletion strains, locus YLR370C, strain arc18, stronger effect = lower value 0.985 | S. cerevisiae deletion strains, locus YLR371W, strain rom2, stronger effect = lower value 0.994 | S. cerevisiae deletion strains, locus YLR384C, strain iki3, stronger effect = lower value 0.974 | S. cerevisiae deletion strains, locus YLR418C, strain cdc73, stronger effect = lower value 0.973 | S. cerevisiae deletion strains, locus YML016C, strain PPZ1, stronger effect = lower value 1.01 | S. cerevisiae deletion strains, locus YML032C, strain rad52, stronger effect = lower value 0.998 | S. cerevisiae deletion strains, locus YML120C, strain ndi1, stronger effect = lower value 0.986 | S. cerevisiae deletion strains, locus YML124C, strain tub3, stronger effect = lower value 1 | S. cerevisiae deletion strains, locus YMR058W, strain fet3, stronger effect = lower value 0.989 | S. cerevisiae deletion strains, locus YMR078C, strain ctf18, stronger effect = lower value 0.992 | S. cerevisiae deletion strains, locus YMR125W, strain sto1, stronger effect = lower value 0.962 | S. cerevisiae deletion strains, locus YMR129W, stronger effect = lower value 0.996 | S. cerevisiae deletion strains, locus YMR205C, strain PFK2, stronger effect = lower value 0.967 | S. cerevisiae deletion strains, locus YMR223W, strain ubp8, stronger effect = lower value 0.989 | S. cerevisiae deletion strains, locus YMR231W, strain pep5, stronger effect = lower value 0.985 | S. cerevisiae deletion strains, locus YMR307W, strain GAS1, stronger effect = lower value 0.982 | S. cerevisiae deletion strains, locus YNL067W, strain RPL9B, stronger effect = lower value 1.02 | S. cerevisiae deletion strains, locus YNL071W, strain lat1, stronger effect = lower value 1.01 | S. cerevisiae deletion strains, locus YNL153C, strain GIM3, stronger effect = lower value 1.04 | S. cerevisiae deletion strains, locus YNL183C, strain NPR1, stronger effect = lower value 0.935 | S. cerevisiae deletion strains, locus YNL209W, strain ssb2, stronger effect = lower value 0.997 | S. cerevisiae deletion strains, locus YNL233W, strain BNI4, stronger effect = lower value 1.03 | S. cerevisiae deletion strains, locus YNL248C, strain rpa49, stronger effect = lower value 0.951 | S. cerevisiae deletion strains, locus YNL250W, strain rad50, stronger effect = lower value 1.01 | S. cerevisiae deletion strains, locus YNL271C, strain bni1, stronger effect = lower value 1 | S. cerevisiae deletion strains, locus YNL298W, strain CLA4, stronger effect = lower value 1 | S. cerevisiae deletion strains, locus YNL307C, strain MCK1, stronger effect = lower value 0.998 | S. cerevisiae deletion strains, locus YNL322C, strain KRE1 (second series), stronger effect = lower value 0.978 | S. cerevisiae deletion strains, locus YNL322C, strain KRE1, stronger effect = lower value 1.01 | S. cerevisiae deletion strains, locus YNR049C, strain mso1, stronger effect = lower value 0.968 | S. cerevisiae deletion strains, locus YNR052C, strain pop2, stronger effect = lower value 0.993 | S. cerevisiae deletion strains, locus YOL006C, strain TOP1, stronger effect = lower value 1.07 | S. cerevisiae deletion strains, locus YOL012C, strain htz1 0.991 | S. cerevisiae deletion strains, locus YOL147C, strain pex11, stronger effect = lower value 1 | S. cerevisiae deletion strains, locus YOR001W, strain rrp6, stronger effect = lower value 0.976 | S. cerevisiae deletion strains, locus YOR061W, strain CKA2, stronger effect = lower value 1.02 | S. cerevisiae deletion strains, locus YOR069W, strain VPS5, stronger effect = lower value 1.01 | S. cerevisiae deletion strains, locus YOR070C, strain gyp1, stronger effect = lower value 0.99 | S. cerevisiae deletion strains, locus YOR080W, strain dia2, stronger effect = lower value 0.967 | S. cerevisiae deletion strains, locus YOR083W, strain WHI5, stronger effect = lower value 0.968 | S. cerevisiae deletion strains, locus YOR106W, strain vam3, stronger effect = lower value 0.959 | S. cerevisiae deletion strains, locus YOR136W, strain idh2, stronger effect = lower value 1 | S. cerevisiae deletion strains, locus YOR144C, strain elg1, stronger effect = lower value 0.99 | S. cerevisiae deletion strains, locus YOR184W, strain ser1, stronger effect = lower value 0.996 | S. cerevisiae deletion strains, locus YOR231W, strain MKK1, stronger effect = lower value 0.974 | S. cerevisiae deletion strains, locus YOR265W, strain rbl2, stronger effect = lower value 0.989 | S. cerevisiae deletion strains, locus YOR270C, strain vph1, stronger effect = lower value 0.958 | S. cerevisiae deletion strains, locus YOR290C, strain snf2, stronger effect = lower value 1.01 | S. cerevisiae deletion strains, locus YOR316C, strain cot1, stronger effect = lower value 0.997 | S. cerevisiae deletion strains, locus YPL051W, strain arl3, stronger effect = lower value 0.992 | S. cerevisiae deletion strains, locus YPL078C, strain atp4, stronger effect = lower value 0.958 | S. cerevisiae deletion strains, locus YPL106C, strain sse1, stronger effect = lower value 0.978 | S. cerevisiae deletion strains, locus YPL240C, strain hsp82, stronger effect = lower value 0.986 | S. cerevisiae deletion strains, locus YPL241C, strain CIN2, stronger effect = lower value 1.01 | S. cerevisiae deletion strains, locus YPL256C, strain CLN2, stronger effect = lower value 0.975 | S. cerevisiae deletion strains, locus YPR119W, strain clb2, stronger effect = lower value 0.99 | S. cerevisiae deletion strains, locus YPR141C, strain kar3, stronger effect = lower value 0.99 | S. cerevisiae deletion strains, locus YPR163C, strain tif3, stronger effect = lower value 0.998 | S. cerevisiae deletion strains, locus YPR167C, strain met16, stronger effect = lower value 0.994 | S. cerevisiae deletion strains, strain wtn01, stronger effect = lower value 1.01 | S. cerevisiae strains, strain wild type, stronger effect = lower value 1.01

— PubChem BioAssay AID1159580 (chemical genetic matrix, 2015)
